Test results taken from PubChem BioAssay.
Active and inactive are the calls of the source.

Tests used:
[1] = tested on: Human papillomavirus type 1a protein E7 (residues 44-93); assay: small molecules binding HPV E7 44-93 – biochemical, small-molecule microarray, residues 44-93, 635 nm fluorescence, primary screen (AID 1108); details: fluorescence 635 nm, higher = more signal;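 also: E7 fragment applied at 1 µg/mL in TBST for 1 h at 4 C; score combines spot fluorescence with its signal to noise ratio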
[2] = hepatitis C replication reporter changes, two-sided – Huh7 cells, luciferase reporter, HCV replication inhibitor project, primary screen (AID 1109); details: Huh7 HCV replicon luciferase reporter, 48 h; higher = more signal;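 also: huh7 hepatoma cells harbouring a luciferase neomycin HCV replicon reporter; luciferase luminescence as measure of HCV replicon replication; test concentration not given here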
[3] = target: Left-right determination factor 2 (Homo sapiens) (UniProt O00292); assay: small molecules binding LEFTY2 protein – biochemical, small-molecule microarray, 635 nm fluorescence scan, primary screen (AID 1110); details: higher = more signal
[4] = target: Calmodulin-1 (Homo sapiens) (UniProt P0DP23); assay: small molecules binding calmodulin-1 with EGTA – biochemical, small-molecule microarray, Cy5-labelled CALM1, profiling panel (AID 1111); details: Cy5-CALM1 binding fluorescence, higher = more signal;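 also: labelled calmodulin applied in Tris saline Tween buffer holding calcium plus EGTA and DTT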
[5] = target: Calmodulin-1 (Homo sapiens) (UniProt P0DP23); assay: small molecules binding Ca-loaded calmodulin-1 – biochemical, small-molecule microarray, Cy5-labelled CALM1, plus calcium, artefact control for SMM control-protein annotation, profiling panel (AID 1112); details: Cy5-CALM1 binding fluorescence, higher = more signal;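 also: score merges spot fluorescence with signal to noise from triplicate slides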
[6] = probe aWnt5a binding to arrayed compounds – biochemical, biotinylated probe, 635/667 nm fluorescence, primary screen (AID 1113); details: small-molecule microarray, higher = more signal;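 also: score merges 667 nm fluorescence intensity with signal-to-noise per printed feature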
[7] = probe aShh binding to arrayed compounds – biochemical, biotinylated probe, 635/667 nm fluorescence, primary screen (AID 1114); details: small-molecule microarray, higher = more signal;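 also: probe is biotin-labelled aShh protein from a stem cell growth factor screen; measures binding of labelled protein to compounds printed on the slide; score merges feature fluorescence at 667 nm with signal-to-noise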
[8] = probe aNog binding to arrayed compounds – biochemical, biotinylated probe, 635/667 nm fluorescence, primary screen (AID 1115); details: small-molecule microarray, higher = more signal;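 also: probe is biotinylated aNog protein used at 0.15 µg/mL for 1 h at 4 C; z-score combines 667 nm fluorescence of each spot with its signal to noise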
[9] = target: Torsin-1A-interacting protein 1 (Homo sapiens) (UniProt Q5JTV8); assay: compound microarray binding of lysate hLAP1 – cell lysate, small-molecule microarray, COS7 lysate, 635/667 nm fluorescence, primary screen (AID 1116); details: 635 nm fluorescence, higher = more signal
[10] = target: Alpha-bungarotoxin (Bungarus multicinctus) (UniProt P60615); assay: compounds binding labelled alpha-BTX control protein – biochemical, small-molecule microarray, Alexa647 label, 635/667 nm fluorescence, artefact control for SMM control protein annotation, profiling panel (AID 1117); details: alpha-BTX-A647 binding fluorescence, higher = more signal
Albumin (Bos taurus) = Albumin (Bos taurus) (UniProt P02769); assay: compounds binding labelled BSA control protein – biochemical, small-molecule microarray, Alexa647 label, 635/667 nm fluorescence, artefact control for SMM control protein annotation, profiling panel (AID 1118); details: BSA-A647 binding, fluorescence 635 nm, higher = more signal;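 also: score merges 667 nm emission intensity and signal-to-noise per printed compound spot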
[11] = probe aXIP binding to arrayed compounds – biochemical, NeuroSMM set, 635/667 nm fluorescence, primary screen (AID 1119); details: small-molecule microarray, higher = more signal, called active from +8 up or from −8 down;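 also: probe is the protein aXip251-270 applied at 1 µg/mL to compound-printed slides; binding of probe to printed compounds measured as 667 nm fluorescence plus signal to noise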
[12] = probe aNOTCH3 binding on compound microarray – biochemical, small-molecule microarray, 635/667 nm fluorescence, primary screen (AID 1120); details: higher = more signal;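 also: probe is a biotin-tagged antibody raised against NOTCH3 rather than NOTCH3 protein; score merges spot fluorescence near 667 nm with spot signal to noise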
[13] = probe aNOTCH2 binding on compound microarray – biochemical, small-molecule microarray, 635/667 nm fluorescence, primary screen (AID 1121); details: higher = more signal;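 also: score merges feature fluorescence read at 667 nm with its signal to noise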
[14] = target: Carbonic anhydrase 2 (Homo sapiens) (UniProt P00918); assay: compounds binding carbonic anhydrase 2 – biochemical, small-molecule microarray, Alexa647-labelled CAII, profiling panel (AID 1122); details: CAII-A647 binding fluorescence, higher = more signal
[15] = COS7 lysate on small-molecule microarray, probe aHis, 635 nm (AID 1123); details: COS7 cell lysate, fluorescence, higher = more signal;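 also: z-score combines 667nm fluorescence intensity with signal-to-noise per printed compound spot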
[16] = probe aLAP1 signal on lysate-treated microarray – cell lysate, small-molecule microarray, COS7 lysate, primary screen (AID 1124); details: probe aLAP1, fluorescence, higher = more signal;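 also: lysate comes from COS7 cells expressing LAP1 and is applied at 0.3 µg/mL; score merges spot fluorescence near 667 nm with signal-to-noise over triplicate slides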
Sam68 (KHDRBS1) = assay: compounds binding KHDRBS1 protein – biochemical, small-molecule microarray, 635 nm fluorescence, primary screen (AID 1125); details: higher = more signal;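 also: score merges 667 nm channel intensity with signal to noise over triplicate slides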
[17] = tested on: Chordin-like protein 2 (CHRDL2); assay: compounds binding chordin-like 2 – biochemical, small-molecule microarray, 635 nm fluorescence, primary screen (AID 1126); details: fluorescence 635 nm, higher = more signal;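 also: printed compound slides probed with Chrdl2 protein at 4 µg/mL for 1 h at 4 C; score merges 667 nm emission intensity with signal to noise over three replicate slides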
[18] = target: Concanavalin-A (Canavalia ensiformis) (UniProt P02866); assay: compounds binding concanavalin A lectin – biochemical, small-molecule microarray, Alexa647 label, 635 nm, artefact control for SMM control protein annotation, primary screen (AID 1127); details: ConA-A647 binding fluorescence, higher = more signal;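 also: z combines 667 nm emission intensity with signal-to-noise across three replicate slides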
Concanavalin-A (Canavalia ensiformis), sequence (P02866 whole entry, looked up): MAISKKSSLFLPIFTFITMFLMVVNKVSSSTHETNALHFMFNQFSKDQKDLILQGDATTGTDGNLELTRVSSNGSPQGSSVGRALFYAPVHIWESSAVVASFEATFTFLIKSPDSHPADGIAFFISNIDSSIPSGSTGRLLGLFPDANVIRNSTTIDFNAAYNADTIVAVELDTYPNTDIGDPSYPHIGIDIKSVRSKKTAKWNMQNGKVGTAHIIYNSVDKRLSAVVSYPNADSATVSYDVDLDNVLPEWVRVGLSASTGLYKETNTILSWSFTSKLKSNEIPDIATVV

Albumin (Bos taurus), sequence (P02769 whole entry, looked up): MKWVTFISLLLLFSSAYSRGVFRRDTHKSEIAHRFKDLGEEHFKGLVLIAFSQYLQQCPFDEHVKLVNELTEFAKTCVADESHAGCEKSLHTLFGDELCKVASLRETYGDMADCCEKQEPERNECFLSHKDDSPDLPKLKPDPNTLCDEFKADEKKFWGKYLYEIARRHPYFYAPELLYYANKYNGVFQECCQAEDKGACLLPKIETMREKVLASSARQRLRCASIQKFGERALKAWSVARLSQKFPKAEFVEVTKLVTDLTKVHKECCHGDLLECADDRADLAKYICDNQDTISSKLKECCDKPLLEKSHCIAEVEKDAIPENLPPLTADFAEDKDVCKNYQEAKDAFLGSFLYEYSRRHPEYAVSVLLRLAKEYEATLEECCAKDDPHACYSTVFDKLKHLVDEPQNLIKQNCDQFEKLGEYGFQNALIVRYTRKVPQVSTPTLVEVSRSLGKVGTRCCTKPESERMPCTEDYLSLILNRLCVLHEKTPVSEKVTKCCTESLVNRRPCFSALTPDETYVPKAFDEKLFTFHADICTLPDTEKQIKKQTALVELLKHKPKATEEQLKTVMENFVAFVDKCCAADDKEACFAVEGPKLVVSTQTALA
Alpha-bungarotoxin (Bungarus multicinctus), sequence (P60615 whole entry, looked up): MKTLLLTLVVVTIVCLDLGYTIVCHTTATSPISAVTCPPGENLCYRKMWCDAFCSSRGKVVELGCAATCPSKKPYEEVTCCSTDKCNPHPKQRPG
Left-right determination factor 2 (Homo sapiens), sequence (O00292 whole entry, looked up): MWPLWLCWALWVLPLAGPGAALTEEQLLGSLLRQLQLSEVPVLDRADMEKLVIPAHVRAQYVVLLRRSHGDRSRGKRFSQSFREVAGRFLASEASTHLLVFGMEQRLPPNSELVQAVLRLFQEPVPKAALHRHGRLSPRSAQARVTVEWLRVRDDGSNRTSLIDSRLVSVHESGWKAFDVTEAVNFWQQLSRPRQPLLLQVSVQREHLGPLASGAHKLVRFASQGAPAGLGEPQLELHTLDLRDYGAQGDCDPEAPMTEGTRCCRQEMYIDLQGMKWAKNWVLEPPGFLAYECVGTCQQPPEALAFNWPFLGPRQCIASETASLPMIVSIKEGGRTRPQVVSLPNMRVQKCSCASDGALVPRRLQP
Torsin-1A-interacting protein 1 (Homo sapiens), sequence (Q5JTV8 whole entry, looked up): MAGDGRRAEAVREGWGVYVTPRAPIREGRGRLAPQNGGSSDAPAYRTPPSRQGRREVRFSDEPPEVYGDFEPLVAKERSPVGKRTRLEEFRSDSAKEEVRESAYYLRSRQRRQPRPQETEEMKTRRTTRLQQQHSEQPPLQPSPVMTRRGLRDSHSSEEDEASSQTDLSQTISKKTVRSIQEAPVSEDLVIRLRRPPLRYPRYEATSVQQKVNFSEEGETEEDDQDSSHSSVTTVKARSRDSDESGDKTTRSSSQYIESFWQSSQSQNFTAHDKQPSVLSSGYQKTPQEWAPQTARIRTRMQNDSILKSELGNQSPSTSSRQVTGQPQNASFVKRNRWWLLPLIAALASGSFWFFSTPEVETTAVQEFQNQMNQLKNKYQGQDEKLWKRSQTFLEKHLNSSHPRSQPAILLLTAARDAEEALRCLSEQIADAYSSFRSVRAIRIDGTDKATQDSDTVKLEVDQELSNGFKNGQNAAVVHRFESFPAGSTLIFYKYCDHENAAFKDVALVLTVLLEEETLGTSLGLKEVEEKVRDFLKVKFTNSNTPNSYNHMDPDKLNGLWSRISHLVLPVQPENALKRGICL

Structure (SMILES)	composite z-score [1]	z-score [2]	composite z-score [3]	composite z-score [4]	composite z-score [5]	composite z-score [6]	composite z-score [7]	composite z-score [8]	composite z-score [9]	composite z-score [10]	composite z-score (Albumin (Bos taurus))	composite Z-score [11]	composite z-score [12]	composite z-score [13]	composite z-score [14]	composite z-score [15]	composite z-score [16]	composite z-score (Sam68 (KHDRBS1))	composite z-score [17]	composite z-score [18]
CC(CCC(=O)OC[C@H]1O[C@H](C#Cc2ccccc2)C=C[C@@H]1Oc1ccc(C)cc1)=NOC[C@@H](O)COCc1ccco1	-0.412	-0.635	-5.42	-1.49	-1.96	-0.426	-0.206	-0.732	-1.87	-0.818	-0.515	-0.142 (inactive)	-0.781	-0.306	-0.451	-0.128	-0.547	-1.96	-3.83	-3.95
COC(=O)CC=C[C@@H](C)[C@H](OC)c1ccccc1Br	-0.0017	0.14	0.406	-0.0557	-0.346	-0.116	-0.279	-0.482	0.188	-0.152	-0.335	0.0948 (inactive)	0.0985	-0.0684	-0.0896	-0.453	0.1	-0.0689	0.508	-0.24
CCc1cccc(NC(=O)O[C@H]2[C@H](OC(=O)Nc3ccc4c(c3)OCO4)[C@@H](OC(=O)Nc3ccc4c(c3)OCO4)[C@@H](OC)O[C@@H]2CO)c1	1.4	-0.717	0.645	0.779	-1.12	0.0136	0.214	-0.229	0.577	0.545	0.539	0.108 (inactive)	0.42	-0.0714	0.645	2.42	0.665	1.29	0.463	0.638
CCOC(=O)[C@H](Cc1ccccc1)NC(=O)CCC1CC(OC(=O)NCc2ccc3c(c2)OCO3)CC2(CCCC(COC(=O)NCc3ccccc3)O2)O1 (stereo not given in full)	1.33	-1.08	0.619	0.351	-0.298	-0.128	-0.0793	0.041	0.183	0.463	0.3	0.255 (inactive)	0.0437	-0.0728	0.373	0.248	0.0766	1.06	0.261	0.915
CC(C)CON=C1C[C@@H](O)[C@@H](O)[C@@H]2[C@@H]3C(=O)N(C[C@@H]4CCCO4)C(=O)[C@@H]3CC[C@H]12	0.595	0.392	0.781	0.0832	0.0249	-0.178	-0.345	-0.074	0.241	0.0141	-0.3	-0.311 (inactive)	-0.101	-0.0659	0.0765	0.737	-0.193	0.697	-0.0163	0.12
C[C@H]1CC[C@@H](C(=O)O)N[C@@H]1c1ccc(C#CCN(C)C)cc1	-1.64	0.848	0.793	-0.263	-0.51	-0.152	0.148	-0.126	0.109	0.783	-0.0169	0.26 (inactive)	0.0556	-0.149	0.37	-0.144	-0.0228	-0.331	0.591	0.574
COCCCNC(=O)[C@]1(CCC(=O)OC(C)(C)C)N=C(c2ccc(OCCCO)cc2)O[C@@H]1c1ccccc1N=[N+]=[N-]	1.45	0.971	0.197	1.88	0.671	0.183	0.0948	1.56	1.21	1.64	0.913	0.201 (inactive)	0.534	-0.092	0.725	3.09	0.0106	1.31	-0.18	1.17
CO[C@@H]1COC(=O)CC=C[C@@H](C)[C@@H]2C=C[C@H](O)[C@@H](COC(=O)CCC[C@H]1C)O2	-1.05	-1.96	1.31	-0.859	-1.7	-0.0721	0.211	-0.0755	0.962	-0.394	-0.203	0.135 (inactive)	0.0319	-0.184	-0.455	-1.2	0.0206	0.0503	1.3	-0.239
C[C@@H]1C=CCC(=O)OC[C@H](C)C(=O)N2CCC[C@H]2C(=O)OC1	0.685	-1.06	0.851	-0.725	-1.26	-0.22	0.0188	0.0419	0.96	-0.285	-0.12	0.608 (inactive)	-0.143	-0.0338	-0.0527	-0.0199	0.0742	1.14	1.58	0.182
O=C1[C@H]2[C@H]3[C@H](O)[C@H](O)CC(=NO[C@@H]4O[C@H](CO)[C@@H](O)[C@H](O)[C@H]4O)[C@@H]3CC[C@H]2C(=O)N1Cc1ccc2c(c1)OCO2	1.13	0.363	0.387	0.0102	-0.566	-0.0519	-0.403	-0.244	0.715	0.378	-0.037	0.484 (inactive)	-0.004	-0.18	0.376	0.542	-0.211	0.907	0.538	0.211
COC(=O)C1=CCC(c2cccc(Cl)c2)O1 (stereo not given)	0.387	-2.31	0.106	0.0588	-0.23	-0.0286	-0.291	0.287	0.0692	0.648	0.431	0.0018 (inactive)	-0.112	-0.0907	0.483	-0.21	-0.201	0.137	-0.667	0.247
